Several values for one entry are separate records, joined by “and”; a condition that tells them apart may be missing. Identical values can stand only once. Hit rate of the full screen: of about 5,500 compounds, about 2,000 (36%) were called active. Not shown: some 18% with an inconclusive outcome. Rule as the data show it: active = normalized growth mostly below about 0.91 (no sharp cut-off); inconclusive = no clear call, values can overlap the other calls; inactive = mostly above about 0.92. Some of the results follow.
Test: chemical genetic growth profiling, strain panel (AID 1159580);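 also: tested at 20 µM; growth read once vehicle control cultures reached saturation at 30 °C; 1 = growth at the plate median or of vehicle wells; lower values mean less growth of the strain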
Conditions: S. cerevisiae deletion strains, growth OD

Measured: normalized growth

COc1cc2ccc(=O)oc2c(O)c1O
inactive: locus YBR021W, strain FUR4, hits give low values 1.03 | locus YBR229C, strain ROT2, hits give low values 0.957 | locus YCL029C, strain bik1, hits give low values 1.01 | locus YDL035C, strain GPR1, hits give low values 1.01 | locus YDL074C, strain BRE1, hits give low values 1.05 | locus YDL101C, strain DUN1, hits give low values 0.984 | locus YDL185W, strain tfp1, hits give low values 0.983 | locus YDL192W, strain arf1, hits give low values 1 | locus YDR101C, strain arx1, hits give low values 1.01 | locus YDR162C, strain NBP2, hits give low values 0.934 | locus YDR318W, strain mcm21, hits give low values 0.992 | locus YDR388W, hits give low values 1 | locus YDR502C, strain sam2, hits give low values 0.986 | locus YEL061C, strain CIN8, hits give low values 0.995 | locus YER110C, hits give low values 0.995 | locus YER155C, strain BEM2, hits give low values 1.03 | locus YER167W, strain BCK2, hits give low values 1.01 | locus YGL078C, strain dbp3, hits give low values 1.01 | locus YGL086W, strain mad1, hits give low values 1.04 | locus YGL248W, strain PDE1, hits give low values 0.979 | locus YGR078C, strain PAC10, hits give low values 0.98 | locus YGR135W, strain pre9, hits give low values 0.966 | locus YGR252W, strain gcn5, hits give low values 0.959 | locus YHR030C, strain SLT2, hits give low values 1.01 and 1.04 | locus YHR079C, strain IRE1 (second series), hits give low values 0.996 | locus YHR079C, strain IRE1, hits give low values 1.03 | locus YHR094C, strain hxt1, hits give low values 0.987 | locus YHR129C, strain ARP1, hits give low values 0.995 | locus YHR200W, strain rpn10, hits give low values 0.988 | locus YIL066C, strain RNR3, hits give low values 0.996 | locus YIL073C, strain SPO22, hits give low values 0.997 | locus YIL125W, strain kgd1, hits give low values 1 | locus YIR030C, strain dcg1, hits give low values 1 | locus YJL095W, strain BCK1, hits give low values 0.956 and 1.01 | locus YJL134W, strain LCB3, hits give low values 1 | locus YJL168C, strain set2, hits give low values 0.992 | locus YJL187C, strain SWE1 (second series), hits give low values 0.991 | locus YJR043C, strain POL32, hits give low values 1.01 | locus YJR066W, strain TOR1, hits give low values 0.978 | locus YJR075W, strain HOC1, hits give low values 1.01 | locus YKL068W, hits give low values 0.982 | locus YKL085W, strain MDH1 (second series), hits give low values 1 | locus YKL085W, strain MDH1, hits give low values 1 | locus YKR001C, strain vps1, hits give low values 1 | locus YLR039C, strain RIC1, hits give low values 1 | locus YLR058C, strain SHM2, hits give low values 1 | locus YLR102C, strain apc9, hits give low values 1 | locus YLR113W, strain HOG1, hits give low values 0.984 | locus YLR262C, strain YPT6, hits give low values 0.955 | locus YLR268W, strain sec22, hits give low values 1.03 | locus YLR330W, strain CHS5, hits give low values 1 | locus YLR342W, strain FKS1 (second series), hits give low values 1.06 | locus YLR371W, strain rom2, hits give low values 0.981 | locus YLR418C, strain cdc73, hits give low values 0.971 | locus YML016C, strain PPZ1, hits give low values 0.996 | locus YML032C, strain rad52, hits give low values 1.01 | locus YML124C, strain tub3, hits give low values 0.997 | locus YMR078C, strain ctf18, hits give low values 0.991 | locus YMR223W, strain ubp8, hits give low values 1.01 | locus YMR307W, strain GAS1, hits give low values 1.05 | locus YNL067W, strain RPL9B, hits give low values 0.983 | locus YNL128W, strain TEP1, hits give low values 0.96 | locus YNL183C, strain NPR1, hits give low values 0.976 | locus YNL233W, strain BNI4, hits give low values 1 | locus YNL250W, strain rad50, hits give low values 1 | locus YNL271C, strain bni1, hits give low values 1 | locus YNL298W, strain CLA4, hits give low values 0.997 | locus YNL307C, strain MCK1, hits give low values 1.01 | locus YNL322C, strain KRE1, hits give low values 0.99 | locus YNR052C, strain pop2, hits give low values 0.993 | locus YOL006C, strain TOP1, hits give low values 1.11 | locus YOL012C, strain htz1 0.802 | locus YOL147C, strain pex11, hits give low values 1.01 | locus YOR061W, strain CKA2, hits give low values 0.988 | locus YOR069W, strain VPS5, hits give low values 1.01 | locus YOR136W, strain idh2, hits give low values 1.01 | locus YOR144C, strain elg1, hits give low values 0.994 | locus YOR184W, strain ser1, hits give low values 0.983 | locus YOR231W, strain MKK1, hits give low values 1.01 | locus YOR316C, strain cot1, hits give low values 0.997 | locus YPL256C, strain CLN2, hits give low values 1.03 | locus YPR119W, strain clb2, hits give low values 0.991 | locus YPR141C, strain kar3, hits give low values 0.997 | locus YPR163C, strain tif3, hits give low values 0.985 | locus YPR167C, strain met16, hits give low values 0.994 | strain wtn01, hits give low values 1.03
active: locus YKL009W, strain mrt4, hits give low values 1.13 [resistant]

Source: PubChem BioAssay AID1159580 (chemical genetic matrix, 2015)
